The text below walks through data of PubChem BioAssay (EPA / NIEHS).

For orientation: AC50 means the concentration at which the activity in the assay is half-maximal.

Test [1] can be described thus: TOX21_PR_LUC_Followup_Antagonist_viability: Viability Assessment in the Tox21 HEK293 Progesterone Receptor (PR) Antagonism Luciferase Follow-Up Assay (AID 2283940). In a few lines: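 HEK293-PR-A-luc cells, precultured 5 days in assay medium with 10% charcoal-stripped FBS, were seeded at 3,000 cells/well, treated with compounds in DMSO for 16 h at 37C, and viability was read as cellular ATP by CellTiter-Glo luminescence.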

Test [2] is described as follows: TOX21_PR_LUC_Followup_Agonist_viability: Viability Assessment in the Tox21 HEK293 Progesterone Receptor (PR) Agonism Luciferase Follow-Up Assay (AID 2283941).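 Further: loss of signal means cytotoxicity so actives lower viability.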 In a few lines:
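HEK293-PR-A-luc cells, pre-cultured 5 days in 10% charcoal-stripped FBS, were seeded at 3,000 cells/well, rested 5 h at 37C, then given compound in DMSO for 16 h at 37C. Cellular ATP was read by CellTiter-Glo luminescence; signal loss indicates cytotoxicity.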

The target in test [3] is Nucleoli Translocation, AR (gene 367) (UniProt P10275). In words: UPITT_HCI_U2OS_AR_TIF2_Nucleoli_Antagonist: University of Pittsburgh U2OS Androgen Receptor-Transcriptional Intermediary Factor 2 (AR-TIF2) Antagonism High Content Imaging Assay for Nucleoli Translocation (AID 2283997). An outline of the steps:
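U2OS cells co-expressing red-fluorescent-tagged human AR and green-fluorescent-tagged TIF2, imaged by high-content microscopy for nucleolar red fluorescence. Antagonist mode against DHT; primary screen at 20 uM final (0.2% DMSO).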

Test [4] has the same target. Kind of test: UPITT_HCI_U2OS_AR_TIF2_Nucleoli_Agonist: University of Pittsburgh U2OS Androgen Receptor-Transcriptional Intermediary Factor 2 (AR-TIF2) Agonism High Content Imaging Assay for Nucleoli Translocation (AID 2283998). An outline of the steps: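 Nucleolar translocation of AR-RFP, with TIF2-GFP coexpressed in human osteosarcoma U2OS, imaged by high-content fluorescence. Compounds tested singly at 20 uM final, confirmed in triplicate, then titrated 0.195–50 uM final; gain-of-signal relative to DMSO.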

In test [5] the target is Ratio of Nucleoli Translocation and Cytoplasm, AR (gene 367) (UniProt P10275). In words: UPITT_HCI_U2OS_AR_TIF2_Nucleoli_Cytoplasm_Ratio_Agonist: University of Pittsburgh U2OS Androgen Receptor-Transcriptional Intermediary Factor 2 (AR-TIF2) Agonism High Content Imaging Assay for Ratio of Nucleoli Translocation and Cytoplasm (AID 2284000).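 Further: hits raise the red nucleolar to cytoplasm ratio above vehicle.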 An outline of the steps:
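U2OS cells expressing RFP-tagged human AR and GFP-tagged TIF2; high-content imaging ratio of nucleolar to cytoplasmic red fluorescence, fitted as gain of signal vs DMSO. Single point at 20 uM final (0.2% DMSO); concentration-response 0.195-50 uM final (0.5% DMSO).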

The subject of test [6] is DIO1 (gene 1733). Kind of test: CCTE_GLTED_hDIO1: CCTE's human Deiodinase 1 (DIO1) Inhibition Assay, Great Lakes Toxicology and Ecology Division (GLTED) Lab (AID 2283987).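 Further: isolated human DIO1 enzyme in a cell-free setup rather than cells; enzyme activity read as free iodide liberated from substrate via Sandell-Kolthoff colorimetry.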 An outline of the steps:
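Inhibition read as reduced iodide release: after 3 h of human DIO1 with chemical, free iodide is quantified colorimetrically (Sandell-Kolthoff cerium/arsenic reaction). Triplicate plates, DMSO baseline.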

Test [7] can be described thus: CCTE_Simmons_MITO_basal_resp_rate: CCTE's HepG2 Seahorse XF Respirometric Screening Assay at Basal Respiratory State, Simmons Lab (AID 2284001; active means hit-call score of the fitted dose curve at least 0.9, where 1 is the maximum; inactive means score below 0.9). The following applies: actives raise or lower the signal. In a few lines:
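HepG2 oxygen consumption on Seahorse XF96 after compound injection, 7 concentrations 125 nM–100 uM final, reads every 6 min over 72 min. Triplicate biological replicates; bidirectional fit vs DMSO; fenpyroximate and 2,4-dinitrophenol controls.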

Test [8] addresses THRA (gene 7067) (UniProt P10827). In words: TOX21_TRA_COA_Agonist_Followup_ratio: Tox21 Thyroid Hormone Receptor alpha Agonism through Coactivator Recruitment Follow-Up Assay, Ratio (AID 2283948; active means hit-call score of the fitted dose curve at least 0.9, where 1 is the maximum; inactive means score below 0.9). In a few lines: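 Cell-free TR-FRET coactivator recruitment: GST-tagged TRα LBD (2.5 nM) with 0.10% BSA was incubated with compound, then fluorescein-SRC-2 peptide (200 nM) and Tb-anti-GST antibody (2 nM) added. 520:495 nm ratio normalized to DMSO (0%) and T3 (100%).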

A short description of test [9]: TOX21_TRB_BLA_Agonist_Followup_viability: Viability Assessment in the Tox21 Thyroid Hormone Receptor beta Agonism Beta-lactamase (BLA) Follow-Up Assay (AID 2283956). An outline of the steps:
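TRb-bla HEK293T cells (GAL4-DBD/human TRb LBD) in 2% charcoal-stripped FBS medium were exposed 18 h at 37C to 11 concentrations in triplicate. CellTiter-Glo ATP luminescence was read after 30 min at room temperature, with bidirectional fitting against DMSO.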

In test [10] the target is THRB (gene 7068) (UniProt P10828). In words: TOX21_TRB_COA_Agonist_Followup_ratio: Tox21 Thyroid Hormone Receptor beta Agonism through Coactivator Recruitment Follow-Up Assay, Ratio (AID 2283963; active means hit-call score of the fitted dose curve at least 0.9, where 1 is the maximum; inactive means score below 0.9). In a few lines: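 Agonism is measured as coactivator recruitment in a purified-protein TR-FRET format, using GST-TRβ LBD at 5.0 nM, fluorescein-SRC-2 peptide at 200 nM and Tb-labeled anti-GST antibody at 2 nM. Values are 520:495 nm ratios relative to DMSO (0%) and T3 (100%).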

Test [11] addresses Retinoic acid receptor RXR-alpha (Homo sapiens) (UniProt P19793). In words: TOX21_TR_RXR_BLA_Agonist_Followup_ratio: Tox21 Thyroid Hormone Receptor beta Retinoid X Receptor alpha (RXRa) Agonism Beta-lactamase (BLA) Follow-Up Assay, Ratio (AID 2283968). In a few lines:
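RXRa-UAS-bla HEK293T cells (GAL4 beta-lactamase reporter) were treated with compounds at 11 concentrations in triplicate for 16 h at 37C/5% CO2, then loaded with CCF4-AM substrate for 2 h at room temperature; activity is the 460:530 nm ratio versus DMSO baseline.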

Test [12] is described as follows: TOX21_TR_RXR_BLA_Agonist_Followup_viability: Viability Assessment in the Tox21 Thyroid Hormone Receptor beta Retinoid X Receptor alpha (RXRa) Agonism Beta-lactamase (BLA) Follow-Up Assay (AID 2283970). In a few lines:
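RXRa-UAS-bla HEK293T cells seeded at 2,500/well in phenol red-free DMEM with 2% charcoal-stripped FBS, exposed to compound 16h at 37C/5% CO2 in qHTS. Viability read by CellTiter-Glo ATP luminescence; bidirectional fitting against DMSO baseline, signal loss indicating cytotoxicity.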

For test [13], the target named is Ratio of Nucleoli Translocation and Cytoplasm, AR (gene 367) (UniProt P10275). In words: UPITT_HCI_U2OS_AR_TIF2_Nucleoli_Cytoplasm_Ratio_Antagonist: University of Pittsburgh U2OS Androgen Receptor-Transcriptional Intermediary Factor 2 (AR-TIF2) Antagonism High Content Imaging Assay for Ratio of Nucleoli Translocation and Cytoplasm (AID 2283999).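 Further: antagonists lower the DHT-driven ratio of nucleolar to cytoplasmic red signal.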 In a few lines:
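U2OS cells expressing RFP-tagged human AR and GFP-tagged TIF2; compounds tested at 20 uM final (0.2% DMSO) in primary screen, 0.195–50 uM (0.5% DMSO) for concentration response. Readout: nucleolar-to-cytoplasmic red fluorescence ratio by high-content imaging, fitted relative to DHT.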

The target of test [14] is Thyroid hormone receptor alpha (Rattus norvegicus) + Thyroid hormone receptor beta (Rattus norvegicus) (UniProt P18113+P63059). Kind of test: TOX21_TR_LUC_GH3_Antagonist_Followup: Tox21 GH3 Thyroid Hormone Receptor Antagonism Luciferase Follow-Up Assay (AID 2283942). An outline of the steps: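 Antagonist mode: GH3 cells seeded 1,500/well, compounds at 15 concentrations (92 uM to 5nM final) plus T3 at 1.0 nM final, 24 h at 37C. Luciferase read with ONE-Glo after 30 min at room temperature.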

The target in test [15] is THRB (gene 7068) (UniProt P10828). Kind of test: TOX21_TRB_BLA_Antagonist_Followup_ratio: Tox21 Thyroid Hormone Receptor beta Antagonism Beta-lactamase (BLA) Follow-Up Assay, Ratio (AID 2283958). In a few lines: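 GAL4-DBD/human TRβ-LBD fusion in GeneBLAzer UAS-bla HEK293T cells, 3,000 cells/well in phenol red-free DMEM with 2% charcoal-stripped FBS; compounds at 11 concentrations in triplicate, 18 h at 37C. CCF4-AM substrate 2 h, 460:530 nm ratio relative to DMSO.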

The nature of test [16]: TOX21_TRB_BLA_Antagonist_Followup_viability: Viability Assessment in the Tox21 Thyroid Hormone Receptor beta Antagonism Beta-lactamase (BLA) Follow-Up Assay (AID 2283961). In a few lines:
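ATP-based CellTiter-Glo luminescence (30 min, room temperature) run in the same wells as the TRβ-bla readout. Cells: GeneBLAzer HEK293T expressing GAL4-TRβ LBD, exposed 18 h at 37C to compounds at 11 concentrations in triplicate, stripped-serum medium.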

Test [17] addresses THRB (gene 7068) (UniProt P10828). Kind of test: TOX21_TRB_COA_Antagonist_Followup_ratio: Tox21 Thyroid Hormone Receptor beta Antagonism through Coactivator Recruitment Follow-Up Assay, Ratio (AID 2283967). An outline of the steps: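 Cell-free TR-FRET: GST-TRb LBD (5.0 nM) with fluorescein-SRC-2 peptide (200 nM) and Tb anti-GST antibody (2 nM), 0.10% BSA. 520:495 nm emission ratio normalized to DMSO (0%) and T3 (100%).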

In test [18] the target is Retinoic acid receptor RXR-alpha (Homo sapiens) (UniProt P19793). In words: TOX21_TR_RXR_BLA_Antagonist_Followup_ratio: Tox21 Thyroid Hormone Receptor beta Retinoid X Receptor alpha (RXRa) Antagonism Beta-lactamase (BLA) Follow-Up Assay, Ratio (AID 2283972). In a few lines: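 After 5 h attachment at 37C, HEK293T RXRa-bla cells (2,500/well, 2% charcoal-stripped FBS, no phenol red) received compounds at 11 concentrations in triplicate for 16 h. Beta-lactamase read as 460:530 nm ratio after 2 h RT substrate loading.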

Test [19] in a line: TOX21_TR_RXR_BLA_Antagonist_Followup_viability: Viability Assessment in the Tox21 Thyroid Hormone Receptor beta Retinoid X Receptor alpha (RXRa) Antagonism Beta-lactamase (BLA) Follow-Up Assay (AID 2283979). In a few lines: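 RXRa-bla HEK293T cells (2,500/well, phenol red-free DMEM, 2% charcoal-stripped FBS) were attached 5 h, then exposed to compounds at 11 concentrations in triplicate for 16 h at 37C. Viability measured by CellTiter-Glo ATP luminescence, bidirectional fitting versus DMSO.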

The target of test [20] is THRB (gene 7068) (UniProt P10828). In words: TOX21_TRB_BLA_Agonist_Followup_ratio: Tox21 Thyroid Hormone Receptor beta Agonism Beta-lactamase (BLA) Follow-Up Assay, Ratio (AID 2283954). In a few lines:
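Human TRβ LBD–GAL4 DBD fusion in GeneBLAzer UAS-bla HEK293T cells; 11 concentrations in triplicate, 18 h at 37°C/5% CO2, T3 as agonist control. CCF4-AM substrate 2 h at room temperature; 460:530 nm ratio fitted for gain of signal versus DMSO.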

Records with an inconclusive call do not appear. Activity calls are given as the source filed them. How the source made its calls, unless noted: active means hit-call score of the fitted dose curve at least 0.9, where 1 is the maximum; inconclusive means response in the unintended direction; inactive means score below 0.9.

Nucleoli Translocation, AR (gene 367), sequence (P10275 whole entry, looked up): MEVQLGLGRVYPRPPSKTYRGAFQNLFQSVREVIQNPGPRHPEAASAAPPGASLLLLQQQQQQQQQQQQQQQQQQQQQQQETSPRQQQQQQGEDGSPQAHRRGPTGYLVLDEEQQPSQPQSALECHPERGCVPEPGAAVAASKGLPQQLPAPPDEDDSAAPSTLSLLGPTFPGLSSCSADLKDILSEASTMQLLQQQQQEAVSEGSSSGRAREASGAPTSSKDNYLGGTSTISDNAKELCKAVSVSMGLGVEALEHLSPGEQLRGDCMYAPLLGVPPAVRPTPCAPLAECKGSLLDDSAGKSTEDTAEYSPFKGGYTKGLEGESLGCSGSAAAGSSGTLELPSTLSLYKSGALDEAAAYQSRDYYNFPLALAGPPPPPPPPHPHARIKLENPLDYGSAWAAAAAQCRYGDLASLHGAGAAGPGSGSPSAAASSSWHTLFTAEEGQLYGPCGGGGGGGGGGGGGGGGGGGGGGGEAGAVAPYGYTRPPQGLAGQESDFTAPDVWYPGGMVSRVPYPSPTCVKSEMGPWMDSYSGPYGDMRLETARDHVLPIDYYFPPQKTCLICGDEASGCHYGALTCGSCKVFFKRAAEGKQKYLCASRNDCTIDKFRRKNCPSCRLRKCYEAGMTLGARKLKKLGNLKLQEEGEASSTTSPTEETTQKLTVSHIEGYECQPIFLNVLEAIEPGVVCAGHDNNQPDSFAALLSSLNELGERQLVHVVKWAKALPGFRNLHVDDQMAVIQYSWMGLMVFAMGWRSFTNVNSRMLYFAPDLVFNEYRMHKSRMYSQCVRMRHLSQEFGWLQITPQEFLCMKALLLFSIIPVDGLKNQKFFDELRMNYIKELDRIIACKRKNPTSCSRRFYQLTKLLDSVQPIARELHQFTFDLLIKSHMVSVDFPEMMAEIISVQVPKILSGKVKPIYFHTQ
Ratio of Nucleoli Translocation and Cytoplasm, AR (gene 367), sequence (P10275 whole entry, looked up): as above
Retinoic acid receptor RXR-alpha (Homo sapiens), sequence (P19793 whole entry, looked up, the tested form may be a part): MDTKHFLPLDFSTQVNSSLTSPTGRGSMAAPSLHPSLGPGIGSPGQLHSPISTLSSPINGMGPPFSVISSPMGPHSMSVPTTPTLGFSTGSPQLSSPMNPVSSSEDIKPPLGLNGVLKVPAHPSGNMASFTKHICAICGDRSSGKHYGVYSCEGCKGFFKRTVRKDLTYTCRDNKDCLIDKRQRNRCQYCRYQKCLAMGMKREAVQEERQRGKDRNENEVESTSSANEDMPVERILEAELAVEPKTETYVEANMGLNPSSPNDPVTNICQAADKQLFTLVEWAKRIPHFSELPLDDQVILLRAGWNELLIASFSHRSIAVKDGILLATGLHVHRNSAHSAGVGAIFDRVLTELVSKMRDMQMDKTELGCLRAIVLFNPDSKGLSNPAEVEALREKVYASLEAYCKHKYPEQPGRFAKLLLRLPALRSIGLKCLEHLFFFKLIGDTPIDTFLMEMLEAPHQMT
THRB (gene 7068), sequence (P10828 whole entry, looked up, the tested form may be a part): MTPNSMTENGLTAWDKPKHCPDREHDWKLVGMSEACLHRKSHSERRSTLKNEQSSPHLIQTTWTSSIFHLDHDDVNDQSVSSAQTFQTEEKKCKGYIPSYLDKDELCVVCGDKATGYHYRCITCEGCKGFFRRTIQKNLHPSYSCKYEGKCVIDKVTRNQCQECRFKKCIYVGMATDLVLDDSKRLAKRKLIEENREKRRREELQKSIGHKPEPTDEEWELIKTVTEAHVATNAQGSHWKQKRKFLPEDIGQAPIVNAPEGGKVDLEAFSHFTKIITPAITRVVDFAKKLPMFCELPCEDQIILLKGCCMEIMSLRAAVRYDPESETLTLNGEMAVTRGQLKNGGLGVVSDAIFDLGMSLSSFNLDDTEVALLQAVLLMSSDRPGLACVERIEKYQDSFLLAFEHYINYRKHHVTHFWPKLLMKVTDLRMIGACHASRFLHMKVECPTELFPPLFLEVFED
THRA (gene 7067), sequence (P10827 whole entry, looked up, the tested form may be a part): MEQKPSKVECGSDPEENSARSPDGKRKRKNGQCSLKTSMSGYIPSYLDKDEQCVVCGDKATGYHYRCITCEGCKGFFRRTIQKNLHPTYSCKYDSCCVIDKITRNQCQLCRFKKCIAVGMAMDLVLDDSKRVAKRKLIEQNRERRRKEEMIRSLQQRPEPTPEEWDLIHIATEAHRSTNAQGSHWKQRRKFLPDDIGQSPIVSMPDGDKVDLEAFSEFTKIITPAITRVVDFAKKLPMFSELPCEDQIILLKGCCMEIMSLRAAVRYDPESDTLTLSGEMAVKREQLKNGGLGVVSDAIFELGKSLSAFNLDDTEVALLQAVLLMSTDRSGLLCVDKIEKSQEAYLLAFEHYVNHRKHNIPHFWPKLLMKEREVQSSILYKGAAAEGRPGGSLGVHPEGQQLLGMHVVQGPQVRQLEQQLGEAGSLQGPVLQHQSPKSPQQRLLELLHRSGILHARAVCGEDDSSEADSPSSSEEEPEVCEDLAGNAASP

Take `O=S1(=O)OCC2C(CO1)C1(Cl)C(Cl)=C(Cl)C2(Cl)C1(Cl)Cl` (stereo unspecified): the compound was called inactive in [1] and in test [2].

As to `CCN(CC)c1ccccc1`, the compound was classed as inactive in test [3], in test [4] and in [5].

As for `O=c1ssc(Cl)c1Cl`, the AC50 in [6] was 0.149 µM (active).

Consider `CCOP(=S)(OCC)SCSCC`, for which, in [7], the result was inactive.

Take `C=CC(=O)OCC(F)(F)C(F)F`: the AC50 in test [6] was 19.8 µM (active).

For the compound `CC(Cc1ccc(OCC(=O)O)cc1)NCC(O)c1csc(C(F)(F)F)n1` (stereo unspecified), the outcome in [8], in [9], in test [10], in test [11] and in [12] was inactive.

Take `CC(C)(C)N(NC(=O)c1ccc(Cl)cc1)C(=O)c1ccccc1`: the result in [3], in [4] and in test [13] was inactive.

Take `CCC(C)(C)c1ccc(O)cc1`: the AC50 in test [7] was 49.9 µM (active).

For the compound `CCCCC(CC)COP(=O)(Oc1ccccc1)Oc1ccccc1` (stereo unspecified), the compound was called inactive in test [3], in [4], in test [13] and in test [5].

For the compound `ClC1=C(Cl)C2(Cl)C3C(Cl)C(Cl)CC3C1(Cl)C2(Cl)Cl` (stereo unspecified), the AC50 in [3] was 11.5 µM (active). Besides, the outcome in [4], in [13] and in test [5] was inactive.

Regarding `CO/N=C(/C(=O)OC)c1ccccc1COc1ccccc1C`, the figures for the concentration at half-maximal activity (AC50) in test [14] and in test [15] were 9.33 µM (active) and 23.1 µM (active), respectively. Further, the outcome in test [16], in test [17], in test [18], in [19], in test [3] and in test [4] was inactive. Besides, the outcome in test [13] and in test [5] was inactive.

On to `CCC1(c2ccccc2)C(=O)N=C(O)NC1=O` (stereo unspecified), for which the result in test [8], in test [20], in [9], in test [10], in test [11] and in [12] was inactive.
